The list is not random: actives were taken first. Their share in the collection is about 11%.
NS1 function inh = influenza NS1 inhibition; Potency, µM (titrated, usually from 46.1 µM); 0.4% of 270,000 active; calls by dose curve; note: actives are rising curves; nearly all actives have a fitted effect of over 50% in size
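Compounds were scored for reversing the slow growth caused by influenza A NS1 in S. cerevisiae, measured by optical density at 600 nm. Assay medium contained 2% galactose at pH 6.0; NS1-free yeast of the same strain were the positive control.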
VACV Venus inh = vaccinia inhibition (Venus reporter) | Potency, µM (top dose mostly 36.5 µM), most hits filed as inhibitors | 0.46% of 330,000 active | AID 720580 | Vaccinia virus Venus reporter expression, fluorescence; calls by dose curve; tested in A549 cells; note: nearly all actives have a fitted effect of over 30% in size
VACV mCherry inh = inhibitors of vaccinia virus infection (mCherry reporter signal). Vaccinia virus mCherry reporter infection, fluorescence. Potency, µM (top dose mostly 36.5 µM), hits mostly inhibitors. 0.63% of 310,000 active. AID 720579; calls by dose curve; tested in A549 cells; note: nearly all actives have a fitted effect of over 35% in size
Pf growth 96h = inhibits malaria parasite growth, 96 h. 6.9% of 320,000 active. Potency, µM (doses to about 28.7 µM), hits mostly inhibitors. P. falciparum luciferase reporter growth, 96 h
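P. falciparum expressing integrated firefly luciferase, in erythrocytes at 2% hematocrit, 0.05% parasitemia, incubated with compounds 96 h at 37 C, 5% CO2. Growth inhibition read as loss of luminescence; two-generation exposure targets delayed-death apicoplast inhibitors.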
HCV inhibitor = blocks hepatitis C virus; Huh7.5.1 HCVcc-Cre infection, luciferase reporter, 44 h; Potency, µM (series often up to 41.8 µM), actives largely listed as inhibitors; 3.4% of 340,000 active; AID 651820
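Seed cells (1,000/well) for 4 h; treat with compound and infect with HCVcc-Cre, moi about 0.5. Incubate 44 h, then detect luciferase activity.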
Pf growth 48h = P. falciparum growth inhibition at 48 hours (one generation) | 5.9% of 310,000 active | Potency, µM (titrated, usually from 28.7 µM), actives largely listed as inhibitors | P. falciparum luciferase growth in erythrocytes, 48 h
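Read-out is firefly luciferase luminescence from an integrated reporter in P. falciparum, so falling signal marks reduced parasite growth. Infected erythrocytes were at 2% hematocrit and 0.1% parasitemia (final) in Albumax-supplemented RPMI 1640.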
NS1 inh valid = influenza NS1 function inhibition validation; shares compounds with NS1 function inh; 1,400 tested, under 10 active; activity change, negative = inhibition, % at 32.9 µM; influenza NS1 function cell assay, 15-point titration; AID 492980; calls by dose curve
Flu PR8 replic = influenza virus titer reduction, NS1 project; 30% of 95 active; MDCK infected influenza A/PR/8/34, virus titer TCID50; active compounds read low; virus titer (log TCID50), log10 TCID50 at 5 µM; shares compounds with NS1 function inh; AID 504647; call rule not given here
Hits are given with their value; n = inactive; u = inconclusive; x = not tested or not shown; [ ] = dose if it differs, or a comment. Unless noted, calls come from the whole dose curve; as a rule, active = well fitted inhibition curve with a large enough effect; inconclusive = small, poorly fitted or top-dose-only effect, or another doubt; inactive = no such curve, though single readings can be large or run the other way.

SMILES	NS1 function inh	VACV Venus inh	VACV mCherry inh	Pf growth 96h	HCV inhibitor	Pf growth 48h	NS1 inh valid	others
Cn1nc(C(F)(F)F)c2cc(C(=O)O)sc21	x	n	n	n	n	n	x
Cc1nn(Cc2c(F)c(F)c(F)c(F)c2F)c(C)c1NC(=O)c1ccnn1C	n	u	n	n	n	n	x
Cc1ccc(S(=O)(=O)N(C)c2cc(S(=O)(=O)N3CCC(C)CC3)c(C)cc2C)cc1	11.2µM	n	x	11.7µM	10µM	10.4µM	n
Cc1ccc(S(=O)(=O)NC(CC(C)C)C(=O)Nc2nccs2)cc1 (stereo unspecified)	n	n	x	x	n	u	x
CC(C)(C)N1C(=O)c2ccc(C(=O)Nc3ccc(-c4nc5ccccc5[nH]4)cc3)cc2C1=O	u	n	n	n	n	0.52µM	n
Nc1nc(-c2ccccc2)cc(N2CCCCC2)n1	n	u	n	x	n	n	x
CCOc1ccc(NC(=S)N2CCc3cc(OC)c(OC)cc3C2COc2ccc3c(C)cc(=O)oc3c2)cc1 (stereo unspecified)	11.2µM	n	n	u	u	u	n
CCN(CC)S(=O)(=O)c1ccc(-c2csc(C)n2)cc1	n	x	x	u	n	n	x
CC(C)(C)c1nnc2sc(SCC(=O)c3ccc(Cl)cc3)nn2c1=O	11µM	n	n	n	n	u	n	Flu PR8 replic=n
Cc1cc(C)c(-c2cc(NC(=O)COC(=O)c3ccc(CO)cc3)n(-c3ccccc3)n2)cc1C	11.2µM	x	x	u	u	u	n
Cc1cc(OCC(=O)NC(Cc2ccc(Cl)cc2)C(=O)O)c2c(C)c(C)c(=O)oc2c1 (stereo unspecified)	7.9µM	n	n	n	n	n	u	Flu PR8 replic=n
Cc1cc(OCC(=O)NC(Cc2ccc(Cl)cc2)C(=O)O)c2c3c(c(=O)oc2c1)CCCC3 (stereo unspecified)	3.2µM	n	n	u	n	u	n
O=C(Cn1c(NCCO)nc2ccccc21)NCCc1ccc(F)cc1	1µM	n	x	n	n	u	n
CCOC(=O)c1cc(-c2ccccc2)sc1NC(=O)CN1C(=O)NC(CC)(c2ccc(F)cc2)C1=O (stereo unspecified)	11µM	x	x	x	10µM	u	n
NC(=O)Cc1ccc(OCc2nn[nH]n2)cc1	x	n	n	x	x	x	x
CCC(=O)c1ccc(OCC(=O)OCC(=O)Nc2cccc(S(=O)(=O)N3CCCC3)c2)cc1	x	x	x	n	n	n	x
CCCC12C(=O)C(C)(C(c3ccccc3)=C1c1ccccc1)C1C(=O)N(c3ccc(C)cc3)C(=O)C12 (stereo unspecified)	10µM	n	n	3.29µM	4.47µM	2.62µM	n	Flu PR8 replic=6.5
Cc1c(Cl)ccc2sc(N3CCN(C(=O)CCS(=O)(=O)c4ccc(F)cc4)CC3)nc12	x	u	n	x	x	x	x
COc1ccc(C2=NNC(c3cccs3)=Nc3ccc(OC)cc32)cc1	u	n	x	n	n	u	x
COc1ccc(S(=O)(=O)N2CCN(C3CCN(Cc4ccccc4)CC3)CC2)cc1	n	u	x	u	u	u	x
Fc1ccc(-c2noc3ncnc(NCc4ccc(Cl)cc4)c23)cc1	x	n	n	x	x	x	x
CCc1nnc2c(NCc3ccc(F)cc3)nc3ccccc3n12	x	n	n	x	x	x	x
CCCN1C(=O)C2(OCCO2)c2cc(Cl)ccc21	n	x	x	n	n	n	x
COc1ccccc1NS(=O)(=O)c1cccc(C(=O)N/N=C/c2c(C)nn(-c3ccccc3)c2N2CCCC2)c1	11µM	n	n	u	u	u	n
O=C(Nc1ccc(F)cc1)N1CCc2ccccc2C1	n	n	n	n	n	n	x
